KB-V1 cytotox – qHTS assay for MDR1-selective chemotherapeutics: Primary screen using the drug-selected MDR subline cells KB-V1; KB-V1 MDR cells viability, CellTiter-Glo, 72 h; Potency, µM (highest dose often 46.1 µM), actives largely listed as cytotoxic; 400,000 compounds, 3.4% hits; AID 1347076, 2019; further: on the % scale 0 is the no-effect control and ±100 the full control effect; nearly all actives have a fitted effect of over 60% in size
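Following 72 h at 37 degrees C with compound, KB-V1 cell viability was read by CellTiter-Glo luminescence, medium being phenol-red-free DMEM plus 10% FBS; concentration-response parameters came from normalized, curve-fitted qHTS data.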
Gal4-VP16 FLuc – VP16 counterscreen qHTS for inhibitors of ROR gamma transcriptional activity. Drosophila S2 Gal4-VP16 UAS-luciferase, luminescence, 20 h. AID 2546, 2010. 310,000 compounds, 3.5% hits. Potency, µM (titrated, usually from 53.6 µM), for inactives: at the top dose activity, negative = inhibition, usual class: inhibitors;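 further: Gal4-VP16 expression switched on by copper sulfate through the metallothionein promoter; on the % scale 0 is the no-effect control and ±100 the full control effect; nearly all actives have a fitted effect of over 50% in size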
RORgamma inh – qHTS for inhibitors of ROR gamma transcriptional activity; Drosophila S2 Gal4-RORgamma UAS-luciferase reporter, 20 h; Potency, µM (highest dose often 53.6 µM), for inactives: at the top dose activity change, negative = inhibition, hits mostly inhibitors; 310,000 compounds, 5.4% hits; AID 2551, 2010; further: on the % scale 0 is the no-effect control and ±100 the full control effect; nearly all actives have a fitted effect of over 60% in size
Target sequence (P51450 whole entry, looked up, the tested form may be a part): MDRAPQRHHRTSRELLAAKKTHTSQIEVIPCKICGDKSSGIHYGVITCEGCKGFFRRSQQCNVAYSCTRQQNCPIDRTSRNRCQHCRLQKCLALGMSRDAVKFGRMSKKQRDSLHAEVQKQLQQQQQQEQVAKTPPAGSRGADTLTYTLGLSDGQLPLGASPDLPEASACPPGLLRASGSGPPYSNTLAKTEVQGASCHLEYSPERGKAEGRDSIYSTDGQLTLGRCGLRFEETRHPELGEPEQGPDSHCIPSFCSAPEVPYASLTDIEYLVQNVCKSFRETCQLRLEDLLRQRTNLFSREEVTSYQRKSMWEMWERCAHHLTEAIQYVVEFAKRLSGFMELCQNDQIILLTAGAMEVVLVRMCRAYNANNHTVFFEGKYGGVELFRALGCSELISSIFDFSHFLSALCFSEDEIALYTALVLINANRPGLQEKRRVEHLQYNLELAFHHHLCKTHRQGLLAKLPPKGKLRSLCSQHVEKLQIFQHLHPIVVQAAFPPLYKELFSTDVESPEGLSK
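Drosophila S2 cells stably expressing Gal4-DBD/mouse RORγ fusion under metallothionein promoter plus UAS-luciferase; compound 1 h, then 700 uM CuSO4 induction for 20 h at ambient temperature; inhibition read as reduced luminescence.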
KB-3-1 tox – qHTS assay for MDR1-selective chemotherapeutics: Primary screen using the parental adenocarcinoma cell KB-3-1. KB-3-1 viability, CellTiter-Glo ATP luminescence, 72 h. Potency, µM (doses to about 46.1 µM), most hits filed as cytotoxic. 400,000 compounds, 1.4% hits; further: on the % scale 0 is the no-effect control and ±100 the full control effect; nearly all actives have a fitted effect of over 60% in size
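Here the drug-naive KB-3-1 line serves as comparator for MDR sub-line selectivity; cells received compound titrations, 72 h at 37 °C, then CellTiter-Glo readout.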
SW480 rereplic – A quantitative high throughput screen for small molecules that induce DNA re-replication in SW480 colon adenocarcinoma cells | AID 624297, 2012 | SW480 DNA re-replication, Hoechst DNA content imaging, 48 h | 340,000 compounds, 1.8% hits | Potency, µM (doses to about 46.1 µM), inactives show at the highest dose re-replication activation, usual class: activators; further: % of control where 0% means no effect; nearly all actives have a fitted effect of over 55% in size
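SW480 cells exposed to compounds for 48 hr at 37 C, 5% CO2, then Hoechst-stained 40 min. Nuclear DNA content imaged by fluorescence scanning (405 nm excitation, 500-530 nm emission); re-replication scored as increased high-intensity nuclei.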
MCF10A rerep – A quantitative high throughput screen for small molecules that induce DNA re-replication in MCF 10a normal breast cells | MCF 10A DNA re-replication, Hoechst nuclear intensity, 48 h | Potency, µM (titrated, usually from 46.1 µM), for inactives: top-dose activity, positive = re-replication, most hits filed as activators | 350,000 compounds, 2.9% hits; further: % of control where 0% means no effect; nearly all actives have a fitted effect of over 50% in size
Numbers without * were called inactive; i = inactive; ? = inconclusive; . = not tested or not shown; [ ] = dose if it differs, or a comment. This is a sample that favours compounds with a hit; in the whole collection about 10% have one here. The call rests on the fitted dose curve; in most records, active means well fitted curve in the direction sought with a large enough effect; inconclusive means small, poorly fitted or top-dose-only effect, or another doubt; inactive means no such curve, though single readings can be large; an effect the other way counts as inactive or inconclusive. Potency means the concentration at half of the fitted maximal effect.

SMILES	KB-V1 cytotox	Gal4-VP16 FLuc	RORgamma inh	KB-3-1 tox	SW480 rereplic	MCF10A rerep
O=C(c1ccc(CS(=O)Cc2ccccc2Cl)o1)N1CCN(c2ccccn2)CC1 (centres undefined)	18µM*	1%	29%	i	-6%	4%
CC(C)(C)c1nc2ccccc2c2nnc(SCC(=O)NCc3ccco3)n12	5.2µM*	-22%	-16%	i	1%	-9%
CC1=C(C#N)C(NC(=O)c2ccccc2)(C(F)(F)F)C(=O)N1 (centres undefined)	i	.	.	i	.	.
COc1cc([N+](=O)[O-])cc(/C=N/NC(=O)C(C)Nc2ccccc2C)c1O (centres undefined)	12µM*	0.5µM*	0.32µM*	?	?	1.6µM*
CCOc1cc(-c2cn(S(=O)(=O)c3cccc4nsnc34)nc2N)cc(OCC)c1OCC	i	-5%	22%	i	-3%	-3%
Cc1ccccc1NCc1cccn1-c1nnc(N2CCC(C)CC2)s1	i	.	.	i	.	.
O=C(NCc1ccccc1Cl)c1cc(-c2ccccc2)n[nH]1	i	.	.	i	.	.
Cc1ccc(NC(=O)CSc2nc3c(oc4ccccc43)c(=O)n2Cc2ccco2)cc1F	i	.	.	i	.	.
C(=C\c1ccccc1)/CN1CCN(C(c2ccccc2)c2nnnn2C2CCCCC2)CC1 (centres undefined)	?	.	.	i	.	.
CCNC(=O)C(=O)N/N=C/c1cc([N+](=O)[O-])ccc1O	i	?	11µM*	i	33%	?
CN(C)c1ccc(C2C=Cc3ccccc32)c2ccccc12 (centres undefined)	i	.	.	i	.	.
CCc1ccc2oc(-c3cc(N)ccc3O)nc2c1	i	4µM*	2.5µM*	?	18%	?
O=C(CCn1c(=O)c2ccccc2n(CC(=O)Nc2ccc(F)cc2)c1=O)NCCc1ccccc1	i	.	.	i	.	.
CCOC(=O)c1c(-c2ccc(C)o2)csc1NC(=O)CSc1nnc(C)s1	i	?	?	i	-10%	18%
Cn1c(Cl)c(/C=N/OC(=O)c2ccccc2Cl)c2ccccc21	i	-8%	0%	i	-4%	-3%
Cc1ccc(-c2nn(-c3cccc(F)c3)cc2CN(Cc2nccn2C)C(C)C)o1	?	?	5.6µM*	i	-101%	59%
CCOC(=O)CSc1nc2sc3c(c2c(=O)n1Cc1ccccc1)CCC(C(C)(C)C)C3 (centres undefined)	i	.	.	i	.	.
CCSc1nnc(NC(=O)C2CCN(C(=O)c3ccco3)CC2)s1	i	.	.	i	.	.
COc1ccc(N2C(=O)/C(=C\c3ccco3)N=C2SCC(=O)N(C(C)C)C(C)C)cc1Cl	?	10µM*	?	i	2%	18%
OC[C@H]1NC[C@H](O)[C@@H](O)[C@@H]1O	.	-14%	4%	.	.	.
O=C(NC1CCCCC1)c1cccs1	i	4%	-4%	i	-4%	-4%
CCCOc1ccc(C(=O)C(CN2CCOCC2)c2ccccc2)cc1 (centres undefined)	?	?	13µM*	?	11µM*	18µM*
COc1ccccc1CNC(=O)CCCn1c(=O)c2ccccc2n(Cc2ccc(C)cc2)c1=O	i	.	.	i	.	.
O=C(NCCCCCCNC(=O)OCc1ccccc1)OCc1ccccc1	i	.	.	i	1%	-1%
O=C(NCc1ccc2c(c1)CCN2C(=O)c1ccc(F)cc1)c1ccc(Br)o1	2.6µM*	.	.	?	.	.
SMILES	KB-V1 cytotox	Gal4-VP16 FLuc	RORgamma inh	KB-3-1 tox	SW480 rereplic	MCF10A rerep
Cc1cc(OCC(=O)Nc2ccncc2)ccc1Cl	i	11µM*	?	i	2%	0%
COc1ccc(-n2nc3c(c2NC(=O)C(=O)NCc2ccccc2)CSC3)cc1	i	.	.	i	.	.
N/C(=N\c1nc2ccccc2o1)NC(=O)c1ccccc1Br	i	-32%	0.89µM*	i	-1%	-2%
CCCN(C(=O)c1noc2c1COc1ccc(C)cc1-2)c1ccc(Cl)c(Cl)c1	i	.	.	i	.	.
CC1=NN(C(=O)Cc2ccc([N+](=O)[O-])cc2)C(O)(c2ccccc2)C1 (centres undefined)	i	13µM*	8.9µM*	i	?	0%
O=c1nc(/C=C/c2cc([N+](=O)[O-])ccc2Cl)cc(C(F)(F)F)[nH]1	?	-12%	22%	i	7%	3.3µM*
Cn1cccc1C(=O)N1CCC2(CCN(C(=O)Nc3cccc(F)c3)CC2)CC1	.	16%	33%	.	.	.
CCCn1nc(NC(=O)CC)c2cc3cccc(C)c3nc21	i	2%	-18%	i	16µM*	2%
O=C(Nc1nc(-c2ccccc2)cs1)c1ccc2c(=O)n3c(nc2c1)CCCCC3	?	?	?	?	-7%	18µM*
Nc1c(C(=O)NCCN2CCOCC2)c2nc3ccccc3nc2n1-c1ccccc1	?	5%	36%	i	1%	1%
Fc1ccc2nc(Nc3ccccc3)sc2c1	i	-7%	-40%	i	4%	1%
COc1cccc(Nc2sc(C(=O)c3ccc4c(c3)OCO4)c(N)c2S(=O)(=O)c2ccccc2)c1	?	.	.	i	.	.
COCCNC(=S)N/N=C(\C)c1ccc(Cl)s1	i	3.2µM*	0.79µM*	i	5%	10%
Cc1cc(C)cc(N2C(=O)CC(c3ccc(C(F)(F)F)cc3)C3=C2COC3=O)c1 (centres undefined)	i	.	.	i	.	.
CC(C)Cn1c(/C=N/Nc2nc3ccccc3[nH]2)nc2ccccc21	?	1.1µM*	1.8µM*	16µM*	?	10%
c1ccc(CSc2ccc(-c3ccccn3)nn2)cc1	?	1%	7.9µM*	?	3%	?
Cc1ccc(C)c(Nc2cc(C)nc(-c3ccccc3O)n2)c1	i	-11%	28%	2.6µM*	?	?
CC(C)OCCCNC(=S)N1CCC(C(=O)c2ccc(Cl)cc2)CC1	8.2µM*	-3%	?	i	0%	?
